Bioassay records from PubChem.
Shown are actives, neighbours in structure and some others; about 3.5% of the full set was active somewhere.
FBW7 activator – activators of human E3 ligase FBW7; Q969H0; AlphaScreen FBW7–phospho-cyclin E peptide binding, activator screen; normalized activity (activation), % at 26.1 µM; 0.13% of 650,000 active; AID 1259310; in the data active = normalized activity above about 1.9%;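 note: purified mutant Fbw7 with reduced substrate affinity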
Target sequence (Q969H0 whole entry, looked up): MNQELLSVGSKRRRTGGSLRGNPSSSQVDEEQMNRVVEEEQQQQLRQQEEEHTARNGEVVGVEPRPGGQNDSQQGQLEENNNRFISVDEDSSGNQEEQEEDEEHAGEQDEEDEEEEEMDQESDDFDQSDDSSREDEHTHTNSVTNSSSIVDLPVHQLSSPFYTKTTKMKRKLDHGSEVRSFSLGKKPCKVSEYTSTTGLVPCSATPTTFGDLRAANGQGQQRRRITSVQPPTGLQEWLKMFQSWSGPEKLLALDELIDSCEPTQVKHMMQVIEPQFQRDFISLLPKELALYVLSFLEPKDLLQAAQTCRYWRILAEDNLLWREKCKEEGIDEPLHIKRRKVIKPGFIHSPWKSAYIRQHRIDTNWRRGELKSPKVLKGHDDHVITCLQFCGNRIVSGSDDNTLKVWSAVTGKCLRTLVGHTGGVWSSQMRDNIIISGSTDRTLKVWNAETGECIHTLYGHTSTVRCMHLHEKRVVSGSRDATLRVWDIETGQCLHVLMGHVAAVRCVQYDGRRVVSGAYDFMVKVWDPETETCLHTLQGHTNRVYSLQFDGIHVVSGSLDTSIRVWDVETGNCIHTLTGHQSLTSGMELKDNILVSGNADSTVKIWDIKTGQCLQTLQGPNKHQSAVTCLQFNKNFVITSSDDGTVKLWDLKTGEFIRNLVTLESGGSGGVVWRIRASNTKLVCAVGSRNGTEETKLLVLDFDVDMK
MITF inh – blocks human microphthalmia-associated transcription factor | O75030 | AlphaScreen MITF homodimerization, bead proximity signal | inhibition, % at 2.6 µM | 0.91% of 650,000 active | AID 1259374; in the data active = inhibition above about 50%;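 note: 0% = vehicle wells with protein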
GPR151 ag – activators of human GPR151 | Q8TDV0 | PathHunter beta-arrestin GPR151 cells, luminescence | activation, % at 11.2 µM | 1% of 650,000 active; in the data active = activation above about 4.9%;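 note: 0% = median of compound wells and 100% = cells with positive control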
TEAD-YAP block – TEAD-YAP interaction inhibition. HEK-TIYL cells, TEAD-Gal4/YAP UAS-luciferase luminescence. 1.4% of 640,000 active. inhibition, % at 9.12 µM; in the data active = inhibition above about 32%;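 note: 0% = median of test compound wells and 100% = reference inhibitor wells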
Active calls of the source: *.

SMILES	FBW7 activator	MITF inh	GPR151 ag	TEAD-YAP block
COc1ccc(-c2noc(CSc3nnc(C)n3-c3ccccc3)n2)cc1OC	-0.3	-8.2	-0.6	-4.3
CC(C)OCC(O)CS(=O)(=O)Cc1ccc(Cl)cc1 (centres undefined)	0.1	9.9	-0.8	-1.8
Cc1nc2ncnn2c(NCCc2ccccc2)c1C	1.2	16.8	-1.3	42.0*
Cc1ccc(-c2csc(NC(=O)c3ccc(S(=O)(=O)N4CCc5ccccc5C4)cc3)n2)o1	0.1	-10.3	1.6	44.5*
O=c1c(-c2ccc(Br)cc2)coc2cc(O)cc(O)c12	0.7	12.6	-0.2	-19.2
CCC(C)OC(=O)C1=C(C)NC2=C(C(=O)CC(c3ccc(Cl)cc3)C2)C1c1cccc(Cl)c1 (centres undefined)	1.9*	11.2	1.0	6.2
COc1ccc(-n2cc(C(=O)NCCCN3CCCCC3C)c3ccccc3c2=O)cc1 (centres undefined)	0.6	10.9	-1.2	-3.4
COc1ccc(C(Nc2ccccn2)c2ccc3cccnc3c2O)cc1 (centres undefined)	-0.6	35.6	0.6	86.3*
O=C(Nc1nc2ccccc2s1)c1ccc(C(=O)c2ccccc2)o1	0.0	-11.0	-1.5	35.6*
CC(=O)N(/N=C1\Sc2ccccc2C1=O)c1ccccc1I	-0.2	29.3	-0.8	76.0*
CC(=O)c1cccc(-c2cnc3c(NCC4CC4)nccn23)c1	-0.8	7.1	-0.3	-61.1
CCOC(=O)c1[nH]c(C)c(C(=O)Nc2ccccc2SC)c1C	-0.2	-3.2	0.9	51.7*
COc1ccccc1-c1nc(-c2ccc(NC(=O)c3ccc4c(c3)OCO4)cc2)no1	0.1	-7.9	0.0	-22.6
CC(C)(C)c1ccc(-c2nc(-c3nonc3N)no2)cc1	0.1	-2.1	-0.1	51.5*
CC(C)NC(=O)c1cc(-c2ccc(O)cc2)on1	0.6	1.7	-2.2	42.9*
O=C(Nc1nnc(-c2ccc(Br)cc2)s1)c1ccc(Cl)cc1	-0.1	2.8	-1.1	0.4
O=C1NC(=S)N(Cc2ccco2)C(=O)/C1=C\N1CCOCC1	-0.2	74.8*	-0.9	-5.9
COc1cccc(OC)c1CN1CCc2nnc(CNC(=O)c3ccncc3)n2CC1	0.0	-2.4	0.6	-5.7
O=C(NC1(C(=O)Nc2ccccc2)CCCCC1)c1ccc(-n2cnnn2)cc1	0.0	20.4	-0.1	-0.6
CC1=NN(c2cccc(C(=O)O)c2)C(=O)/C1=C\c1ccccc1O	-1.1	56.7*	0.5	-24.8
Cc1ccc(S(=O)(=O)NC(=O)Nc2ccc(-c3nc4ccc(C)cc4s3)cc2)cc1	0.1	16.0	-8.6	90.8*
CC(=O)N1CCOc2cc(S(=O)(=O)N3CCCCCC3)c(C)cc21	0.0	6.5	0.4	-8.3
COc1ccc(-c2cncc3ccc(C(=O)NCc4ccccc4OC)nc23)cc1	-0.1	12.2	0.1	49.6*
Cc1ccc(NCc2nnc(SCC(=O)NC3CCCC3)n2C)cc1	0.1	2.3	1.1	-5.2
Cc1cc(C(=O)OCC(=O)c2cc(C)n(CC(F)(F)F)c2C)c(C)o1	-0.1	5.5	-2.6	-25.1
SMILES	FBW7 activator	MITF inh	GPR151 ag	TEAD-YAP block
CCN(CC)C(=O)Cn1c(C)c(C#N)c2ccccc21	1.9*	18.2	-0.4	3.1
CC1=CC(=O)OC1Cc1ccncc1 (centres undefined)	0.0	-8.4	0.3	40.6*
Cn1cc(-c2ccc3cnc(Nc4ccc(-n5cnc(N6CCOCC6)n5)cc4)nc3c2-c2ccccc2)cn1	-0.1	13.2	-0.3	97.6*
C#CCOc1ccc(/C=C2/C(=O)ON=C2C)cc1	0.2	58.0*	0.8	9.8
O=[N+]([O-])c1cc(Cl)c(O)c2ncccc12	-0.2	37.2	-1.2	9.5
CCC(C)(C)c1ccc(OCCCC[n+]2cccc(C)c2C)c(C(C)(C)CC)c1	0.1	-15.4	1.0	87.7*
O=c1c2c3c(sc2nc2c4ccccc4cnn12)CCCC3	-0.1	-9.1	-4.8	53.0*
CNc1nc(-c2ccccc2O)nc(-c2ccccc2O)n1	0.6	3.4	-0.2	6.6
CCOc1ccc(C(=O)Nc2ccc(-c3nc4ccc(C)cc4s3)cc2)cc1Br	0.0	-4.9	-0.3	-0.4
Cc1cc(N/C=C\C(=O)c2cccs2)no1	-0.1	4.8	-1.7	-43.5
Oc1ccc(-c2nccnc2NCCc2ccncc2)cc1	-0.1	10.8	0.5	-1.5
CCC1CCC(C(=O)NC(C(=O)NCCc2ccc(S(N)(=O)=O)cc2)C(C)C)CC1 (centres undefined)	-0.1	-15.7	-0.9	39.7*
S=C(NC1CCCCC1)N1CCN(Cc2ccco2)CC1	0.5	-20.9	2.7	-15.9
O=C(Nc1cc(C(=O)N2CCN(c3ccc(F)cc3)CC2)ccc1N1CC2CC(C1)c1cccc(=O)n1C2)c1ccc(F)cc1 (centres undefined)	0.3	-0.3	-1.1	0.1
O=C1C=C(Nc2ccc(Cl)cc2)CC(c2ccccc2)C1 (centres undefined)	0.1	12.0	-0.4	32.8*
CCC1(C)Cc2c(sc3nc(SCC(=O)O)[nH]c(=O)c23)CO1 (centres undefined)	1.1	15.0	-1.5	1.8
CCc1ccc(C2C(C(=O)Nc3ccccc3)C(C)Nc3ncnn32)cc1 (centres undefined)	-0.1	-8.9	0.1	-7.7
Cc1ccc(-c2cn(-c3ccccc3)c3[n+]2CCCS3)cc1	-0.1	16.1	0.1	68.2*
Cc1ccc(N2CCN(c3ncnc4c3c(-c3ccccc3)cn4-c3ccc(Br)cc3)CC2C)cc1 (centres undefined)	3.7*	-3.0	-0.6	-4.6
O=C1CSC(=S)N1/N=C/c1ccccc1OS(=O)(=O)c1ccccc1	0.1	12.2	-0.8	4.6
Cn1c(=NC(=O)c2ccc([N+](=O)[O-])cc2)sc2cccc(F)c21	0.5	21.9	-0.8	3.2
COC(=O)CCN1CCN(c2ccc(Cl)cc2)CC1	-1.0	4.6	-0.2	1.8
Cc1ccc(-n2c(-c3ccccc3)c[n+]3c2CCCCC3)cc1	0.0	13.0	-0.7	58.8*
Cc1ccc(-n2ncc3c(N4CCCCC4)ncnc32)c(C)c1	0.1	5.3	1.5	-33.2
CC(C)n1cnc2c(NCc3nc4ccccc4[nH]3)nc(N3CCCC3CO)nc21 (centres undefined)	0.1	6.8	0.2	71.9*
SMILES	FBW7 activator	MITF inh	GPR151 ag	TEAD-YAP block
COc1cccc2cc(S(=O)(=O)c3ccc(F)cc3)c(=O)oc12	-0.1	5.6	-0.8	-3.0
CC(C)CN(CCCNC(=O)C1CC(=O)N(C2CCCC2)C1)CC(C)C (centres undefined)	0.0	10.1	0.3	0.0
O=C(CSc1nc2ccccc2c2nc(-c3ccccc3)nn12)c1ccc(O)c(O)c1	-0.5	24.0	1.5	43.9*
COCCN(Cc1cc2cc3c(cc2[nH]c1=O)OCO3)C(=O)c1ccccc1F	0.2	7.5	0.8	2.7
CC(C)(C)c1ccc(C(=O)N2CCN(c3ccc([N+](=O)[O-])c(NCCc4ccccc4)c3)CC2)cc1	-0.1	-17.0	0.1	-2.0
O=C(Cn1nnc2ccccc21)N/N=C/c1cc([N+](=O)[O-])ccc1O	-0.3	73.5*	0.0	8.7
O=C(Nc1ccccc1)c1ccc(Cl)c(S(=O)(=O)Nc2ccc(I)cc2)c1	-0.1	4.0	0.2	35.9*
COc1cc(/C=C2/C(=O)N(c3cccc(Cl)c3)N=C2C)ccc1Oc1ccc([N+](=O)[O-])cc1C(F)(F)F	0.1	-9.1	-1.0	42.2*
Cc1cc(OCC(=O)NN2CCN(C)CC2)ccc1[N+](=O)[O-]	0.1	-8.4	1.4	-7.7
